The values that follow come from the supplement of paper PMC3898565.

± gives the uncertainty stated by the source.
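Note: viable cell number estimated from Alamar Blue fluorescence read at 560/90, part of a single-dose primary screen of an FDA-approved drug library.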

The subject of the experiment is U87. The experiment in a line: cell viability relative to vehicle control; higher = less growth inhibition (less active). To be noted: 10 µM; 72 h.
Regarding `CCCCc1oc2ccccc2c1C(=O)c1cc(I)c(OCCN(CC)CC)c(I)c1` [Amiodarone], the cell viability was 105 ± 1.1%. Next, `CC(C)Oc1ccc2c(=O)c(-c3ccccc3)coc2c1`: 101 ± 2.6%. `C=CC1=C(C(=O)O)N2C(=O)[C@@H](NC(=O)/C(=N\OCC(=O)O)c3csc(N)n3)[C@H]2SC1`: the cell viability stood at 103.9 ± 0.8%.

In the case of `C[C@@H](O)[C@H]1C(=O)N2C(C(=O)O)=C(S[C@@H]3CN[C@H](C(=O)N(C)C)C3)[C@H](C)[C@H]12`, the cell viability was 106.4 ± 0.79%. Next, `CCCN1CCCC[C@H]1C(=O)Nc1c(C)cccc1C`: 107 ± 1.1%.

Regarding `CCN1CCN(c2cc3c(cc2F)c(=O)c(C(=O)O)cn3C2CC2)CC1`, the cell viability stood at 109 ± 1.3%. Next, `CN1CCC(=C2c3ccccc3C=Cc3ccccc32)CC1` [Cyproheptadine]: 103.33 ± 0.068%; `O=C(NCCN1CCOCC1)c1ccc(Cl)cc1` [4-Chloro-N-(2-morpholin-4-yl-ethyl)-benzamide]: 80.9 ± 3.8%; `NC(=O)OCC(COC(N)=O)c1ccccc1` [Felbamate]: 105.7 ± 1%. Next, `CO[C@H]1/C=C/O[C@@]2(C)Oc3c(C)c(O)c4c(O)c(c5c(nc6cc(C)ccn65)c4c3C2=O)NC(=O)/C(C)=C\C=C\[C@H](C)[C@H](O)[C@@H](C)[C@@H](O)[C@@H](C)[C@H](OC(C)=O)[C@@H]1C`: 96.1 ± 1.3%; `CCC1=C[C@H]2CN(C1)Cc1c([nH]c3ccccc13)[C@@](C(=O)OC)(c1cc3c(cc1OC)N(C)[C@H]1[C@@](O)(C(=O)OC)[C@H](OC(C)=O)[C@]4(CC)C=CCN5CC[C@]31[C@@H]54)C2` [Vinorelbine Bitatrate]: 18 ± 5%. Next, `NC(N)=NC(=O)c1nc(Cl)c(N)nc1N`: 93.54 ± 0.1%.
